Test results: PubChem BioAssay (Tox21)
Values joined by “and” are separate entries in the source; they are usually repeats but may differ in a detail not shown here. Equal entries are not always repeated. Records with an inconclusive call do not appear. More than one record can exist for a structure, and the calls need not agree. Active and inactive are the calls of the source. Unless noted, calls come from the whole dose curve; as a rule, active = well fitted curve in the direction sought with a large enough effect in the repeat runs; inconclusive = weak or mixed curves; inactive = no such curve, though single readings can be large; an effect the other way counts as inactive or inconclusive.

How the values were obtained:
[1] = qHTS assay to identify small molecule agonists of H2AX (AID 1224845; active = well fitted activation curve with a large enough effect in the signal ratio in the repeat runs, not every such curve was filed as active; the % refers to the signal ratio)
Summary of the method: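 Wild-type CHO-K1 cells, plated overnight, exposed 3hr at 37C to 15 concentrations (0.76% DMSO final). Lysed, then HTRF anti-pH2AX (S139) cryptate and anti-H2AX-d2 antibodies, 24 hr room temperature; 665/620 nm emission read.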

[2] = qHTS assay to identify small molecule agonists of the hypoxia (HIF-1) signaling pathway (AID 1224846; active = well fitted activation curve with a large enough effect in the signal ratio in the repeat runs, not every such curve was filed as active; the % refers to the signal ratio)
Summary of the method: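 HRE-bla ME-180 beta-lactamase reporter cells in medium with 0.5% dialyzed FBS, pre-incubated 5 h then exposed to compounds 17 h at 37C, 5% CO2; reporter induction read with CCF4-AM FRET substrate.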

[3] = qHTS assay to identify small molecule agonists of H2AX - cell viability counter screen (AID 1224847; calls by dose curve; note: nearly all actives have a fitted effect of over 30% in size; note: potency is the fitted concentration of half-maximal effect)
Summary of the method: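 Wild-type CHO-K1 cells (10% FBS medium) were plated overnight at 37C, exposed to compounds at 15 concentrations for 3 hr at 37C (0.76% DMSO final), and viability was read as CellTiter-Glo luminescence after 30 min at room temperature.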

[4] = qHTS assay to identify small molecule antagonists of the estrogen related receptor (ERR) signaling pathway from Tox21 library (AID 1224848); note: nearly all actives have a fitted effect of over 50% in size; note: potency is the fitted concentration of half-maximal effect
Summary of the method: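 ERR reporter cell line (from NTP) seeded 2,000 cells/well, rested 6 h at 37 C/5% CO2, then pin-dosed with compounds in DMSO. After 18 h at 37 C, ONE-Glo added; luminescence read after 30 min at room temperature.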

[5] = qHTS assay to identify small molecule agonists of the estrogen related receptor (ERR) signaling pathway from Tox21 library (AID 1224849; calls by dose curve; note: nearly all actives have a fitted effect of over 15% in size); details: ERR reporter cell line, ONE-Glo luciferase, 18 h
Summary of the method: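 ERR reporter cells (NTP line) pre-incubated 6 hours at 37 C, then exposed to compounds for 18 hours at 37 C. ONE-Glo luciferase luminescence was read after 30 minutes at room temperature.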

[6] = qHTS RealTime-Glo MT Cell Viability Assay in HepG2 cells - 24 hour (AID 1224867); note: nearly all actives have a fitted effect of over 50% in size
Summary of the method: (§1)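 Tox21 10K library screened in qHTS format on HepG2 cells carrying RealTime-Glo reagents. Compounds were added after a 5 h preincubation, and the luminescent signal from continuous culture was measured repeatedly during 40 h treatment.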

[7] = qHTS RealTime-Glo MT Cell Viability Assay in HEK293 cells - 32 hour (AID 1224868); note: nearly all actives have a fitted effect of over 50% in size; note: potency is the fitted concentration of half-maximal effect
Summary of the method: (§2)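 Luminescence generated by NanoLuc from substrate produced by living HEK293 cells served as the viability signal. Each value reflects the reading at its stated time point during continuous 40 h compound exposure at 37 C.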

[8] = A CellTox Green Cytotoxicity Assay to monitor cytotoxicity in HEK293 cells - 0 hour (AID 1224869); note: nearly all actives have a fitted effect of over 50% in size
Summary of the method: (§3)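 HEK293 cells, 600/well, were preincubated 5 hours and then exposed to compounds at 37 C for up to 40 hours. A cell-impermeant cyanine dye staining dead-cell DNA was read by fluorescence at 0, 8, 16, 24, 32 and 40 h time points.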

[9] = qHTS RealTime-Glo MT Cell Viability Assay in HepG2 cells - 40 hour (AID 1224870); note: nearly all actives have a fitted effect of over 50% in size
Summary of the method: (§4)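 HepG2 cells (600/well) mixed with RealTime-Glo MT reagent, settled 5 h at 37 C/5% CO2 before compound addition. Nonlytic NanoLuc luminescence from viable-cell prosubstrate reduction read repeatedly during 40 h treatment at 37 C.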

[10] = A CellTox Green Cytotoxicity Assay to monitor cytotoxicity in HEK293 cells - 40 hour (AID 1224871); note: nearly all actives have a fitted effect of over 45% in size; note: potency is the fitted concentration of half-maximal effect
Summary of the method: as §3

[11] = qHTS RealTime-Glo MT Cell Viability Assay in HEK293 cells - 16 hour (AID 1224872); note: nearly all actives have a fitted effect of over 50% in size; note: potency is the fitted concentration of half-maximal effect
Summary of the method: as §2

[12] = qHTS RealTime-Glo MT Cell Viability Assay in HepG2 cells - 8 hour (AID 1224873); note: nearly all actives have a fitted effect of over 55% in size
Summary of the method: as §4

[13] = qHTS RealTime-Glo MT Cell Viability Assay in HEK293 cells - 40 hour (AID 1224874); details: RealTime-Glo luminescence; max response: stronger effect = lower value; note: nearly all actives have a fitted effect of over 50% in size; note: potency is the fitted concentration of half-maximal effect
Summary of the method: (§5)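 600 cells/well were plated with the nonlytic NanoLuc/prosubstrate reagent, pre-incubated 5 h, then given 23 nL of compound in DMSO. Incubation at 37 C for 40 h, with luminescence from viable-cell-reduced substrate read repeatedly from 0 h.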

[14] = A CellTox Green Cytotoxicity Assay to monitor cytotoxicity in HEK293 cells - 24 hour (AID 1224875); note: nearly all actives have a fitted effect of over 45% in size
Summary of the method: as §3

[15] = A CellTox Green Cytotoxicity Assay to monitor cytotoxicity in HepG2 cells - 16 hour (AID 1224876); note: nearly all actives have a fitted effect of over 45% in size; note: potency is the fitted concentration of half-maximal effect
Summary of the method: (§6)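 HepG2 cells, 600/well, preincubated 5 h with CellTox Green dye, then exposed to Tox21 compounds in DMSO at 37 C for up to 40 h. Dead-cell DNA fluorescence read at the indicated time point.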

[16] = qHTS RealTime-Glo MT Cell Viability Assay in HepG2 cells - 32 hour (AID 1224877); note: nearly all actives have a fitted effect of over 55% in size
Summary of the method: as §1

[17] = A CellTox Green Cytotoxicity Assay to monitor cytotoxicity in HepG2 cells - 24 hour (AID 1224878); note: nearly all actives have a fitted effect of over 45% in size; note: potency is the fitted concentration of half-maximal effect
Summary of the method: as §6

[18] = A CellTox Green Cytotoxicity Assay to monitor cytotoxicity in HepG2 cells - 40 hour (AID 1224879); note: nearly all actives have a fitted effect of over 40% in size; note: potency is the fitted concentration of half-maximal effect
Summary of the method: as §6

[19] = qHTS RealTime-Glo MT Cell Viability Assay in HEK293 cells - 0 hour (AID 1224880)
Summary of the method: as §5

[20] = A CellTox Green Cytotoxicity Assay to monitor cytotoxicity in HEK293 cells - 32 hour (AID 1224881); note: nearly all actives have a fitted effect of over 40% in size; note: potency is the fitted concentration of half-maximal effect
Summary of the method: as §3
% is set by controls: 0 for no effect and ±100 for the full control effect.

COc1ccc(C(O)(c2cncnc2)C2CC2)cc1 (centres undefined)
inactive: Potency [1] | outcome [2] | Potency [3] | Potency [4] | activity change, positive = activation ([5]; at 92.4 µM (top of the series)) 1.33% | Potency [6] | Potency [7] | Potency [8] | Potency [9] | Potency [10] | Potency [11] | Potency [12] | max response [13] 0.605% | Potency [14] | Potency [15] | Potency [16] | Potency [17] | Potency [18] | outcome [19] | Potency [20]

COc1cc(C[C@@H](C)N)c(OC)cc1Br
inactive: Potency [1] | outcome [2] | Potency [3] | Potency [4] | activity change, positive = activation ([5]; at 92.4 µM (top of the series)) -15.6% | Potency [6] | Potency [7] | Potency [9] | Potency [10] | Potency [11] | Potency [12] | max response [13] -17.7% | Potency [14] | Potency [15] | Potency [17] | outcome [19] | Potency [20]

N#CC1(N=NC2(C#N)CCCCC2)CCCCC1
inactive: Potency [1] | outcome [2] | Potency [3] | Potency [4] | activity change, positive = activation ([5]; at 92.4 µM (top of the series)) -5.87% | Potency [6] | Potency [7] | Potency [9] | Potency [10] | Potency [11] | max response [13] -7.83% | Potency [14] | Potency [15] | Potency [16] | Potency [17] | Potency [18] | outcome [19] | Potency [20]

COc1cc(CC(C)N)c(OC)cc1Br (centres undefined)
inactive: Potency [1] | outcome [2] | Potency [3] | Potency [4] | activity change, positive = activation ([5]; at 92.4 µM (top of the series)) -12.2% | Potency [6] | Potency [8] | Potency [9] | Potency [10] | Potency [11] | Potency [14] | Potency [15] | Potency [16] | outcome [19] | Potency [20]

CCCC(C)(COC(N)=O)COC(=O)NC(C)C (centres undefined)
inactive: Potency [1] | outcome [2] | Potency [3] | Potency [4] | activity change, positive = activation ([5]; at 42.5 µM (top of the series)) 0.487% | activity change, positive = activation ([5]; at 92.4 µM (top of the series)) -2.02% | Potency [6] | Potency [7] | Potency [8] | Potency [9] | Potency [10] | Potency [11] | Potency [12] | max response [13] -11.3% and 0.58% | Potency [14] | Potency [15] | Potency [16] | Potency [17] | Potency [18] | outcome [19] | Potency [20]

CCOP(=S)(OCC)Oc1ccc(S(C)=O)cc1 (centres undefined)
inactive: Potency [1] | outcome [2] | Potency [3] | Potency [4] | activity change, positive = activation ([5]; at 92.4 µM (top of the series)) -5.68% | Potency [6] | Potency [7] | Potency [8] | Potency [9] | Potency [10] | Potency [11] | Potency [14] | Potency [15] | Potency [16] | Potency [17] | Potency [18] | outcome [19] | Potency [20]

CC(C)CCCCCCCOC(=O)c1ccccc1C(=O)OCCCCCCCC(C)C
inactive: Potency [1] | outcome [2] | Potency [3] | Potency [4] | activity change, positive = activation ([5]; at 92.4 µM (top of the series)) 0.464% | Potency [6] | Potency [7] | Potency [8] | Potency [9] | Potency [10] | Potency [11] | Potency [12] | max response [13] 11.2% | Potency [14] | Potency [15] | Potency [16] | Potency [17] | Potency [18] | outcome [19] | Potency [20]

O=C(Cc1ccccc1)OCCc1ccccc1
inactive: Potency [1] | outcome [2] | Potency [3] | Potency [4] | activity change, positive = activation ([5]; at 92.4 µM (top of the series)) -0.535% | Potency [6] | Potency [7] | Potency [9] | Potency [10] | Potency [11] | Potency [14] | Potency [15] | Potency [16] | Potency [17] | Potency [18] | outcome [19] | Potency [20]

C1CS1
inactive: Potency [1] | outcome [2] | Potency [3] | Potency [4] | activity change, positive = activation ([5]; at 92.4 µM (top of the series)) -0.221% | Potency [6] | Potency [7] | Potency [9] | Potency [10] | Potency [11] | Potency [14] | Potency [15] | Potency [17] | Potency [18] | outcome [19] | Potency [20]

CC(C)(C)NCC(O)c1ccccc1Cl (centres undefined)
inactive: Potency [1] | outcome [2] | Potency [3] | Potency [4] | activity change, positive = activation ([5]; at 42.5 µM (top of the series)) 4.93% | Potency [6] | Potency [7] | Potency [8] | Potency [9] | Potency [10] | Potency [11] | Potency [12] | max response [13] 4.08% | Potency [14] | Potency [15] | Potency [16] | Potency [17] | Potency [18] | outcome [19] | Potency [20]

CCOP(=S)(S)OCC
inactive: Potency [1] | outcome [2] | Potency [3] | Potency [4] | activity change, positive = activation ([5]; at 92.4 µM (top of the series)) -3.44% | Potency [6] | Potency [7] | Potency [8] | Potency [9] | Potency [10] | Potency [11] | Potency [12] | max response [13] 2.46% | Potency [14] | Potency [15] | Potency [17] | Potency [18] | outcome [19] | Potency [20]

CCC[N+](CCC)(CCC)CCC
inactive: Potency [1] | outcome [2] | Potency [3] | Potency [4] | activity change, positive = activation ([5]; at 92.4 µM (top of the series)) -9.29% | Potency [6] | Potency [7] | Potency [8] | Potency [9] | Potency [10] | Potency [11] | Potency [12] | max response [13] 6.01% | Potency [14] | Potency [15] | Potency [16] | Potency [18] | outcome [19] | Potency [20]

C[Si](Cn1cncn1)(c1ccc(F)cc1)c1ccc(F)cc1
50.6 µM (active) and inactive: Potency [15]
active: Potency [3] 104 µM | Potency [4] 28.2 µM and 30.6 µM | Potency [7] 25.4 µM and 21.9 µM | Potency [10] 54.9 µM | Potency [11] 40.2 µM and 21.9 µM | Potency [13] 25.4 µM and 21.9 µM | Potency [17] 50.6 µM | Potency [18] 50.6 µM and 49 µM
inactive: Potency [1] | outcome [2] | activity change, positive = activation ([5]; at 92.4 µM (top of the series)) -66.3% and -52.8% | Potency [6] | Potency [9] | Potency [12] | Potency [14] | Potency [16] | outcome [19]
inactive and 54.9 µM (active): Potency [20]
